# Screens from PubChem.
# A selection: hits, their analogues and other compounds. The true share with any hit is near 0.83%.
# NR5A2 inv ag – NR5A2 inverse agonism in reporter assay; O00482; HEK293T StAR-luciferase reporter, LRH-1 transfected, 24 h; inhibition, % at 3.6 µM; actives 0.13% (n = 360,000);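 active = inhibition above the mean inhibition of all tested compounds plus 3 SD, cut at about 73% in these data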;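 also: 0% = DMSO wells and 100% = reporter-only cells lacking LRH-1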
# SRC2 inh – inhibits human steroid receptor coactivator 2; HEK293 GAL4-SRC2 luciferase reporter, luminescence; Q15596; actives 0.17% (n = 370,000); inhibition, % at 9 µM; AID 651957;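 active = inhibition above the mean inhibition of all tested compounds plus 3 SD, set per campaign, cut at about 52% in these data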;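 also: 0% = DMSO treated cells and 100% = cells given Gossypol at 36 µM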
# NCOA1 inh – inhibits human SRC1 coactivator; Q15788; HEK293 GAL4-SRC1 luciferase reporter, luminescence; inhibition, % at 3.6 µM; actives 0.12% (n = 360,000);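 active = inhibition above the campaign mean plus 3 SD, with each screening campaign given its own cutoff, cut at about 60% in these data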;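 also: 0% = DMSO treated cells and 100% = gossypol at 36 µM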
# Target sequence (Q15788 whole entry, looked up, the tested form may be a part): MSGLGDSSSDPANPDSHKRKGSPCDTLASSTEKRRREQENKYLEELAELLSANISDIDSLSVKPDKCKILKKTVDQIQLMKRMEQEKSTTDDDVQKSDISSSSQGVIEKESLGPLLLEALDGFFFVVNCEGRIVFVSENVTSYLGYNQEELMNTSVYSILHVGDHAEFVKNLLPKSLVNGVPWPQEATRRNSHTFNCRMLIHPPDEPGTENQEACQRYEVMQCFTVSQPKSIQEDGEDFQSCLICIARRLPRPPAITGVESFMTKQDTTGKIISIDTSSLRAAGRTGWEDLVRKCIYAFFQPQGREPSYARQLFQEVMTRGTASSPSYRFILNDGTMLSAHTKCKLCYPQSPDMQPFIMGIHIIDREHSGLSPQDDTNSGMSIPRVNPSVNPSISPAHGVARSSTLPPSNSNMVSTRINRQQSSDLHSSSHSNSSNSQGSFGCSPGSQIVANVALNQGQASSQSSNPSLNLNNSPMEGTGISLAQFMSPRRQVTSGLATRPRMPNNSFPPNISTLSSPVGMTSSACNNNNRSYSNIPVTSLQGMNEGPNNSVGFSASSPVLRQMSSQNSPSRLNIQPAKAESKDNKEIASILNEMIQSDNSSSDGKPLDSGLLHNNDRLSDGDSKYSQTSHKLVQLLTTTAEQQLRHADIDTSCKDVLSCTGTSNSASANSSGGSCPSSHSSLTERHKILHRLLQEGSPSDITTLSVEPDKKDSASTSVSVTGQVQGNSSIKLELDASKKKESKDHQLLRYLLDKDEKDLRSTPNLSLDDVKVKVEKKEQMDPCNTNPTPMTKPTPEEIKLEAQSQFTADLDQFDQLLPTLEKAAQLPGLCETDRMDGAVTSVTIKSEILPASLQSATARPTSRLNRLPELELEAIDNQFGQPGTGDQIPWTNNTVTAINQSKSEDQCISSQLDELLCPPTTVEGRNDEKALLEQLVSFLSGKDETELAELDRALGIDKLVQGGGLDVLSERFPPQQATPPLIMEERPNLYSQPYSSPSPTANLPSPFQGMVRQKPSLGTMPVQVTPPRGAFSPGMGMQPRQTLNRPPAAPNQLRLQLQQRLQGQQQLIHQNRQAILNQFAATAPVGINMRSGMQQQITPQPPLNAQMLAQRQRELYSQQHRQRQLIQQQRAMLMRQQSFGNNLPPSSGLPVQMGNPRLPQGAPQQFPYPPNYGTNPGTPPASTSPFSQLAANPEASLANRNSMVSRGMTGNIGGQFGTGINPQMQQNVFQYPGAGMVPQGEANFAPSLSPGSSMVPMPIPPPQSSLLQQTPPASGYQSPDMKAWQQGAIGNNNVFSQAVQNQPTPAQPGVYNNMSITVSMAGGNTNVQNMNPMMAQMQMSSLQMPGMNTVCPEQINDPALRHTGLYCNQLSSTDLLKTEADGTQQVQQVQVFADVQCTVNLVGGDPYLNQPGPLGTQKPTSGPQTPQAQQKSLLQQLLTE
# NR2F2 inh – inhibitors of human COUP-TFII (NR2F2); P24468; HEK293T NGFI-A luciferase reporter, luminescence; inhibition, % at 8.6 µM; actives 0.7% (n = 370,000); AID 686940;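 active = inhibition above a per-plate cutoff, mean inhibition of test wells between control levels plus 3 SD, cut at about 38% in these data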;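 also: cells cotransfected with COUP-TFII expression vector driving the NGFI-A reporter; 0% = median of COUP-TF2 test wells and 100% = reporter-only cells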
# SRC3 inh – inhibits human SRC3 coactivator. Q9Y6Q9. HEK293 GAL4-SRC3 luciferase reporter, luminescence. inhibition, % at 3.6 µM. actives 0.17% (n = 360,000). AID 588352;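 active = inhibition above a per-campaign cutoff, the mean of all compounds plus 3 SD, cut at about 60% in these data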;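 also: 0% = DMSO-treated cells and 100% = gossypol-treated cells at 36 µM; higher means less SRC3-driven luciferase light from the GAL4 reporter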
# VP16 Luc counter – VP16 inhibition counter-screen for COUP-TFII; shares compounds with NR2F2 inh; HEK293 Gal4-VP16 luciferase reporter, luminescence; AID 687007; actives 25% (n = 2,500); inhibition, % at 8.5 µM; in the data active = inhibition above about 13%
# COUP-TFII conf – confirmation of human COUP-TFII (NR2F2) inhibitors; inhibition, % at 8.5 µM; AID 687008; actives 45% (n = 2,500); shares compounds with NR2F2 inh; HEK293 NGFI-A luciferase reporter, luminescence;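 active = mean inhibition over three repeats above a set limit taken from the earlier primary screen, cut at about 38% in these data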;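 also: 100% = cells given the luciferase reporter alone without the COUP-TF2 vector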
# * marks the source's active call; other numbers are inactive results; / = not tested or not shown.
SMILES,NR5A2 inv ag,SRC2 inh,NCOA1 inh,NR2F2 inh,SRC3 inh,VP16 Luc counter,COUP-TFII conf
CCCCOc1ccc(C(=O)NC2CCCCN(Cc3ccc(C)cc3)C2=O)cc1 (stereo unspecified),/,19,/,40*,/,-12,25
Cc1ccc(NC(=O)C2CCN(S(=O)(=O)c3ccc(N4CCCC4=O)cc3)CC2)cc1Cl,24,38,-1,66*,6,2,46*
Cc1c(C(=O)Nc2ccncc2)sc2nc(-c3ccccc3)cn12,-36,11,7,52*,7,-41,12
CCCCNC(=O)C[C@H]1C[C@@]2(C(=O)OC)C(=C[C@H](C(C)(C)C)O[C@@H]2C)N(Cc2ccc(Cl)cc2Cl)C1=O,/,7,/,15,/,/,/
OCC1OC(n2ccc3c(NO)ncnc32)C(O)C1O (stereo unspecified),98*,41,69*,47*,85*,27*,28
O=C(c1ccccc1)c1c2c(cc3sc4ccccc4[n+]13)-c1cccc3cccc-2c13,72,6,30,49*,56,10,57*
O=C(Nc1ccc(F)cc1)OCc1cn(Cc2ccccc2C(F)(F)F)nn1,/,-1,/,-1,/,/,/
Clc1ccc(-c2noc(CSc3nnc(-c4ccncc4)n3-c3ccccc3)n2)cc1,10,26,-3,65*,35,-3,13
COc1ccc(-c2coc3c(C(=O)NCC4CCOCC4)cccc23)c(C)c1,31,12,8,42*,8,-3,17
CC1CCN(C2=NC(=O)/C(=C/c3cccc(O)c3)S2)CC1,-20,-36,-20,-8,-16,/,/
CCCCNC(=O)C[C@H]1C(=O)N(CCCOC)C2=CCCCC[C@]21C(=O)OC,/,-11,/,-8,/,/,/
O=C(NCCOc1ccccc1)c1ccccc1Cl,-94,-49,-80,-32,-86,/,/
Cc1ccc(Cl)cc1S(=O)(=O)N1CCC(C(=O)NC2CCN(Cc3ccccc3)CC2)CC1,9,16,13,38*,16,5,44*
CC(=O)N1CCCc2cc(S(=O)(=O)N3CCCC(C(=O)N4CCN(c5ccccc5)CC4)C3)ccc21 (stereo unspecified),20,13,-3,41*,15,10,29
COCc1cc(N2CCN(C(=O)OC(C)(C)C)C[C@H]2C)ccc1Br,/,9,/,14,/,/,/
O=C(Nc1ccc(Cl)cc1)c1ccc(CN2CCc3ccccc3C2)cc1,10,-16,-21,41*,-23,-109,12
C=CCN(C(=O)[C@@H](CCCC)[C@@H](O)c1ccc2ccccc2c1)c1ccccc1,/,2,/,8,/,/,/
Cc1ccc(C)c(N2CCN(C(=O)C34CC5CC(C3)CC(n3nnc(C)n3)(C5)C4)CC2)c1,-6,4,-2,47*,37,-3,22
CN(C)c1cccc(-c2ccnc(N3CCC(C(N)=O)CC3)n2)c1,/,/,/,-29,/,/,/
CC(=O)Nc1ccccc1OCC(=O)c1cc(C)n(Cc2cccs2)c1C,63,8,27,73*,28,2,81*
CC(NCc1ccco1)C(=O)N1CCN(Cc2ccccc2F)CC1 (stereo unspecified),/,0,/,-4,/,/,/
C=C1CCC2C(C)(C)CCC[C@]2(C)[C@H]1CC1=C(O)C(=O)C(CO)=CC1=O (stereo partly specified),/,62*,/,55*,/,46*,62*
CCCCCCCC(=O)N[C@H]1CC[C@@]23CCCN2C(=O)CCC[C@H]3[C@H]1C,/,/,/,-1,/,/,/
O=C(NCCO)c1cc2ccccc2cc1O,6,1,-5,-15,11,/,/
Oc1ccc2ccccc2c1C=Nn1c(-c2n[nH]c3c2CCC3)n[nH]c1=S,/,20,/,-2,/,/,/
SMILES,NR5A2 inv ag,SRC2 inh,NCOA1 inh,NR2F2 inh,SRC3 inh,VP16 Luc counter,COUP-TFII conf
CCC(C)CNC(=O)c1oc(=O)c2ccccc2c1-c1ccc(C)cc1 (stereo unspecified),/,-26,/,3,/,/,/
Cc1ccccc1C(=O)N1CCC(C(=O)Nc2cccc(S(=O)(=O)N3CCCCC3)c2)CC1,10,10,6,34,0,/,/
COc1cccc(N2CCN(c3ncnc4c3[nH]c3ccc(F)cc34)CC2C)c1 (stereo unspecified),89*,81*,85*,91*,87*,92*,108*
Cc1nc2ccccc2cc1OCc1ccccc1,12,3,-12,24,-13,/,/
CCCSc1nnc(-c2ccco2)n1C,/,4,/,-11,/,/,/
Cc1c(C)n(Cc2ccccc2)c2ncnc(Cl)c12,25,38,18,45*,29,10,42*
CCCCC(=O)NC(c1ccccc1Cl)c1ccc2cccnc2c1O (stereo unspecified),60,32,54,-8,73*,/,/
Clc1ccc(-c2c[n+](Cc3ccc(Cl)cc3Cl)c3n2CCCCC3)cc1,25,24,10,24,36,/,/
Fc1ccc2nc(-c3ccc(CN4CCC(c5nc6ccccc6[nH]5)CC4)cc3)c(-c3ccccc3)nc2c1,/,0,/,13,/,/,/
CCCCNC1=CC(=O)C(=O)c2ccccc21,36,-14,14,12,13,/,/
COC(=O)[C@]12C[C@H](CC(=O)NCc3cccs3)C(=O)N(CCC3=CCCCC3)C1=C[C@H](COCc1ccccc1)O[C@@H]2C,/,10,/,12,/,/,/
O=C(O)CSCC(=O)Nc1ccc(C2CCCCC2)cc1,80*,91*,76*,90*,74*,83*,77*
COc1cc(C=c2c3ccccc3n3c2cc(-c2ccccc2)[n+]3C)cc(OC)c1OC,10,-3,-9,38*,13,-1,7
N#Cc1ccccc1N1CCN(C(=O)C2CCN(c3ncnc4c3sc3cccc(F)c34)CC2)CC1,/,13,/,58*,/,-8,28
COC(=O)[C@]12C[C@H](CC(=O)NCc3ccc(OC)c(OC)c3)C(=O)N(Cc3ccco3)C1=C[C@H](C1CCCC1)O[C@@H]2C,/,-3,/,-5,/,/,/
CC(=O)Nc1ccc(NC(=O)c2csc([C@H]3C[C@H](O)[C@@H](CO)O3)n2)cc1,1,-13,5,9,6,/,/
COc1ccc(-c2cn[nH]c2-c2ccc(OCc3ccc([N+](=O)[O-])cc3)cc2O)cc1OC,9,21,12,38*,32,-7,25
CSCCCNC(=O)c1cn(C(C)c2ccccc2)nn1 (stereo unspecified),/,12,/,-11,/,/,/
CC(=O)Nc1ccc(NC(=O)c2ccc3sc([C@H]4C[C@H](O)[C@@H](CO)O4)nc3c2)cc1,9,4,-10,2,2,/,/
CC(=NCc1ccco1)c1c(C)[nH]n(-c2nc3ccccc3s2)c1=O,3,46,12,62*,20,-125,-23
